Test results from PubChem BioAssay (NCI).
About 79,000 compounds went through this panel and 15% of them were active in at least one assay; those are over-represented in the sample as a whole. Values without a mark were called inactive. Active and inactive are the calls of the source. Cut-off read from the data, not from the text of the source: active = growth inhibition above about 70%; inactive = the rest.

Tests used:
[1] = NCI Yeast Anticancer Drug Screen. Data for the rad50 strain (AID 155);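 note: 0% = growth of vehicle-only cultures of the same strain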; conditions: S. cerevisiae rad50 strain growth inhibition; at 50.0 µM; active compounds read high
Summary of the method: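 Compounds were tested on a yeast strain with an engineered DNA damage repair alteration; the reported value is growth inhibition normalised to vehicle treatment.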

[2] = NCI Yeast Anticancer Drug Screen. Data for the mec2-1 strain (AID 157); conditions: S. cerevisiae mec2-1 strain, at 50.0 µM, active compounds read high
Summary of the method: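 mec2-1 yeast strain, carrying an alteration in DNA damage repair or cell cycle control, was exposed to compounds; growth inhibition was measured relative to vehicle-treated controls.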

[3] = NCI Yeast Anticancer Drug Screen. Data for the sgs1 mgt1 strain (AID 161);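 note: 0% = growth of cultures given vehicle only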; conditions: S. cerevisiae sgs1 mgt1 strain, at 50.0 µM, active compounds read high
Summary of the method: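 Compounds are added to genetically altered yeast, and growth is compared with cultures given vehicle alone to give percent inhibition.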

[4] = NCI Yeast Anticancer Drug Screen. Data for the cln2 rad14 strain (AID 165);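 note: 0% = growth equal to vehicle treated cultures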; conditions: S. cerevisiae cln2 rad14 strain, at 50.0 µM, active compounds read high
Summary of the method: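 Yeast carrying cln2 and rad14 alterations (cell cycle control and DNA damage repair) were exposed to compounds. Growth inhibition was measured against vehicle-treated controls.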

[5] = NCI Yeast Anticancer Drug Screen. Data for the bub3 strain (AID 167); conditions: S. cerevisiae bub3 mutant strain, at 50.0 µM, active compounds read high
Summary of the method: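 Growth of a checkpoint-deficient yeast mutant is measured after compound exposure. Values represent inhibition relative to vehicle.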

[6] = NCI Yeast Anticancer Drug Screen. Data for the mlh1 rad18 strain (AID 175); conditions: S. cerevisiae mlh1 rad18 strain growth inhibition; at 50.0 µM; active compounds read high
Summary of the method: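 Growth inhibition of the yeast strain was measured after compound exposure and expressed relative to vehicle-treated controls. The strain carries defined defects in DNA damage repair.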

Compound | growth inhibition [1] | growth inhibition [2] | growth inhibition [3] | growth inhibition [4] | growth inhibition [5] | growth inhibition [6]
O=C(O)[C@@H]1[C@H]2C[C@H]3c4[nH]c5ccccc5c4CCN3C[C@@H]2CC[C@@H]1O | -10.3% | -27% | 9.45% | 6.5% | -20.6% | -19.9%
Cn1cnc2nc(Cl)nc(Cl)c21 | 13.1% | 23% | 10.7% | -0.05% | 27.1% | 11.2%
CNC(=S)NC(C)(C)C | -14% | -17.3% | -20.6% | -29.2% | -18.8% | -20%
COc1cc2c3c(n(C)c(=O)c2cc1OC)-c1cc2c(cc1C3=O)OCO2 | 8.35% | -15.2% | -1.5% | 53.3% | -3.6% | -16.1%
CC(=O)Oc1ccc(Br)cc1C(=O)O | -15.2% | -24.2% | -9.7% | -26.9% | -10.6% | 4.15%
NC(=S)N/N=C/c1ccc(N)cc1 | 7.2% | -2.35% | 0.9% | -1.35% | 2.35% | 7.5%
COc1cc2nc3cc([N+](=O)[O-])ccc3c(Cl)c2cc1OC | -14.8% | -20.9% | -19.7% | 4.3% | -14.2% | 7.6%
O=C(O)c1ccnc(Br)c1 | -3.05% | -0.05% | -31.1% | 11.7% | -27.3% | -14.2%
C[N+](C)(C)C(=O)c1ccccc1 | 21.6% | 21.4% | 22.1% | 11.1% | -1.15% | 46.6%
CCOC(=O)c1cc(/C=C/c2ccc(Cl)cc2Cl)on1 | -31.4% | -52.7% | -43% | -41.1% | -36.1% | -45.5%
CC(=O)Nc1cccc(Cl)c1C | 17.6% | 11.7% | 1.35% | 4.9% | 8.85% | -0.35%
CCCCC(O)c1ccccc1 (stereo not drawn) | -16.6% | -4.15% | -24.7% | -21.8% | -12.9% | 6.8%
O=[N+]([O-])c1ccc(S(=O)(=O)NN=C2CCCCC2)cc1 | 19.9% | 13.2% | 8.1% | -31% | 8.85% | 37.8%
COc1cc2c3cc1Oc1c(OC)c(OC)cc4c1C(Cc1ccc(O)c(c1)Oc1ccc(cc1)CC3N(C)CC2)N(C)CC4 (stereo not drawn) | 1.05% | 0.55% | 0.65% | 6.9% | 8.1% | -89.8%
CCCC(=O)c1cc(C)ccc1OC | -2.15% | 0.15% | -9.85% | -22.6% | 6.6% | -3.2%
c1ccc2c(c1)Sc1ccccc1S2 | -6.95% | 6.8% | 22.1% | -19.6% | -3.6% | -18.6%
O=C1NC(=O)C2C(=O)NC(=O)C1C21CCc2ccccc21 (stereo not drawn) | -8.5% | -16.6% | -23.5% | -4.25% | -41.9% | -7.45%
CCNc1nc2c(cnn2C)c(=O)[nH]1 | -16.6% | 28.4% | 4.4% | -34.1% | 28.1% | 29.4%
CN(C)/N=C/c1ccccc1O | 1% | 4% | -16.9% | -6.85% | -21.6% | 2.9%
COc1ccccc1N=Nc1c(O)ccc2cc(S(=O)(=O)O)ccc12 | -14.7% | 6.9% | 6.75% | 9.95% | -2.75% | -13.2%
COc1cc2nn(-c3ccccc3N)nc2cc1OC | 19.4% | 36.6% | 48.2% | 14.7% | 52.2% | 29.9%
CC1=CC(=O)c2ccccc2C1=O | 14.4% | 15.3% | 0.1% | 13.2% | 25.6% | 18.2%

Compound | growth inhibition [1] | growth inhibition [2] | growth inhibition [3] | growth inhibition [4] | growth inhibition [5] | growth inhibition [6]
C/C(=N\NC(=O)c1ccccc1N)c1ccccc1O | 6.15% | -7.75% | 26.6% | 4.5% | 26.1% | 21.7%
Cc1cc(=O)[nH]c(NN=C2CCCC2)n1 | -27.9% | -52.5% | -35.4% | -2.6% | -33.5% | -27.1%
CCNCCCCNCCCCNCCCCNCCCCNCC | -16.6% | 4.25% | -6.1% | 11.2% | 3.95% | 6.7%
CCOC(=O)/C(C#N)=C/c1cccc(C)c1 | -19.4% | 22.8% | -25.2% | 13.3% | 23.2% | -6.55%
CN(C)c1ccc(S(=O)(=O)O)cc1 | 1.3% | -3.65% | 6.65% | 10% | 2.55% | 21.9%
O=C(O)/C=C/c1ccc2c(c1)CCC2 | 28.6% | 18.1% | 48.4% | 23.8% | 50.6% | 42.2%
CCC(=O)Oc1ccc(OC)cc1 | 23.1% | -13.4% | 2.9% | 29.4% | 3.9% | 23.6%
Cc1ncc(C#N)c(N)n1 | -24.9% | -18% | 12.9% | -7.1% | -3.05% | -5.4%
Cc1cc(C)cc(NCCC#N)c1 | 15.5% | -32.5% | 18.4% | -1.75% | 11.8% | -17.4%
O=C(O)CCCc1ccccc1 | 5.1% | -6.2% | 2.05% | -7.65% | 6% | 11.3%
NNc1ccccc1C(=O)O | 4.4% | -3.05% | -2.55% | -4.15% | -2% | 14.8%
CC1(O)OC(COc2ccc(Cl)cc2)COC1O (stereo not drawn) | 0.55% | -8.65% | 4.7% | 8.55% | -9.7% | 18.9%
O=C(NN=C1CCCCC1)C(=O)NN=C1CCCCC1 | 34.1% | 13.6% | 13.5% | -20.7% | 10% | 28.6%
O=c1[nH]cc(Cl)cc1O | -0.15% | -3.3% | -1.35% | -40.9% | 13.2% | 4.9%
CN1C(=O)CN2CCc3ccccc3C2c2cc(Cl)ccc21 (stereo not drawn) | 33.3% | 26.4% | 47.6% | 22.1% | 48% | 42.1%
C#Cc1cccc(NC(=O)c2ccc(Cl)cc2Cl)c1 | 9.95% | -9.7% | 26.6% | 24.2% | 25% | 15.7%
NC(CSC(c1ccccc1)(c1ccccc1)c1ccccc1)C(=O)O (stereo not drawn) | 1.4% | -18.8% | -28.9% | 20.8% | -8.25% | -42.2%
OCc1ccc(-c2ccc(-c3ccc(CO)s3)o2)s1 | 31.1% | 3.55% | 39.9% | 31.9% | 25.3% | 90.7% (active)
CCCC(C)OCC(=O)O (stereo not drawn) | 31.6% | -3.4% | 1.55% | 4.35% | -1.25% | -7.1%
CC1OC(Oc2c(-c3ccc(O)c(O)c3)oc3cc(O)cc(O)c3c2=O)C(O)C(O)C1O (stereo not drawn) | 21.4% | -8.25% | 14.2% | 8.6% | 20.9% | 38.4%
CCOC(=O)c1ccc(Nc2sc(C(=O)c3cccc([N+](=O)[O-])c3)c(N)c2C#N)cc1 | -9.95% | -9.95% | -0.95% | 5.75% | 2.8% | 0.55%
